In PubChem BioAssay one finds inhibition data, which are given here for 17 molecules.

Structures are written as SMILES. Calls of active or inactive are those of the source. No rule for the calls is given here.

Sequence of Pantothenate synthetase (Mycobacterium tuberculosis (strain ATCC 25618 / H37Rv)) (P9WIL5 whole entry, looked up): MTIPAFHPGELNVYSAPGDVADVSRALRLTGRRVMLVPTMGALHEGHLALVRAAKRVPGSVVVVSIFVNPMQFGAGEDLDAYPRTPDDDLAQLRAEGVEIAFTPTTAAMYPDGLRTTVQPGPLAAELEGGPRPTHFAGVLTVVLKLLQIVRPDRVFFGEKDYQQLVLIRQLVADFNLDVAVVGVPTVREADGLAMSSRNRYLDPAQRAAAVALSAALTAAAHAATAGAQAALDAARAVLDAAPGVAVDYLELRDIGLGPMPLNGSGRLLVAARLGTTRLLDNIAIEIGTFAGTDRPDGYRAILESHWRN

The test has as its target Pantothenate synthetase (Mycobacterium tuberculosis (strain ATCC 25618 / H37Rv)) (UniProt P9WIL5). Kind of test: Recombinant Mtb pantothenate synthetase (PanC) inhibitors, coupled enzyme, confirmatory (AID 375).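 Also: 0% = full reaction with vehicle and 100% = no enzyme background.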 The note with it: coupled enzyme assay; at 10 µM, hits give high values.
As to `O=c1cc(COn2nnc3ccc(C(F)(F)F)cc32)nc2sccn12`, the inhibition is 0% (inactive).

As for `CCOC(=O)N1CCN(C(=O)c2ccc(N3C(=O)CCC3=O)cc2)CC1`, the inhibition is 0% (inactive).

For `O=C(COC(=O)CCOc1ccccc1)Nc1ccc(Cl)cn1`, the inhibition is 0% (inactive).

On to `COc1ccccc1C(=O)N1CCN(C(=O)c2ccncc2)CC1`, for which the inhibition is 0% (inactive).

With `CC(C)(C)c1cc(C(=S)N2CCN(CCO)CC2)cc(C(C)(C)C)c1O`, the inhibition is 5% (inactive).

For `O=C(CCCSc1nc2ccccc2s1)NC1=NCCS1`, the inhibition is 0% (inactive).

`O=C(NCC1CCCO1)c1cc(-c2ccncc2)nc2ccc(S(=O)(=O)N3CCOCC3)cc12` (configuration not stated): the inhibition was 0% (inactive).

On to `CC(C(=O)N1CCOCC1)N1c2cccc3cccc(c23)S1(=O)=O` (configuration not stated), for which the inhibition was 8% (inactive).

With `CCC(=O)N1Cc2ccccc2-c2ccccc2C1=O`, the inhibition was 0% (inactive).

As to `CNC(=O)CSc1nnc(-c2cc3c(C)nn(-c4ccccc4)c3s2)n1C`, the inhibition was 2% (inactive).

Take `CC(C)C(c1nnnn1CC1CCCO1)N1CCN(Cc2ccc3c(c2)OCO3)CC1` (configuration not stated): the inhibition was 0% (inactive).

In the case of `COc1ccc(N2CCN(CCNS(=O)(=O)c3cccc4nsnc34)CC2)cc1`, the inhibition was 2% (inactive).

`CNC(=O)C1C2C=CC3(O2)C1C(=O)N(C1CC1)C3C(=O)NCc1ccc(OC)cc1` (configuration not stated): the inhibition is 0% (inactive).

`CCOC(=O)N1CCC(n2c(=S)[nH]c3cc(OC)c(OC)cc3c2=O)CC1`: the inhibition is 2% (inactive).

Take `CC(C)(C#N)Nn1cnnc1`: the inhibition is 0% (inactive).

Take `CCOC(=O)C1=C(C)Nc2ncnn2C1c1cc(OC)ccc1OC` (configuration not stated): the inhibition is 0% (inactive).

For `O=C(Cn1nnc2ccccc2c1=O)NC1CCCc2ccccc21` (configuration not stated), the inhibition is 5% (inactive).
